# Tested on: Plasmodium falciparum NF54 stage IV/V gametocytes
# Assay: % inhibition of gametocyte viability (ATP bioluminescence); higher = more inhibition
# Settings: 5 µM; 24 h
# Outline: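 In 96-well plates, compound at 1 or 5 µM was added to 30,000 density-gradient-enriched stage IV/V NF54 gametocytes per well and incubated for 24 h at 37 °C. ATP readout used the Promega BacTiter Glo bioluminescence system. Percent inhibition of gametocyte viability comes from a single run, normalised to control wells.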
row,SMILES,% inhibition of gametocyte viability
1,Clc1cc2nc(C3CCNCC3)n(Cc3ccc(CNCCc4cnc[nH]4)cc3)c2cc1Cl,0.428%
2,O=c1cc(OCc2ccccc2)ccn1Cc1ccccc1,< 0%
3,Cc1cc(CCCOc2c(C)cc(-c3noc(C(F)(F)F)n3)cc2C)on1,5.28%
4,CCC(C)n1ncn(-c2ccc(N3CCN(c4ccc(OCC5COC(Cn6cncn6)(c6ccc(Cl)cc6Cl)O5)cc4)CC3)cc2)c1=O (stereo not drawn),< 0%
5,O=C(O)c1ccccc1Sc1ncnc2sc3c(c12)CCC3,< 0%
6,Cc1nc(Nc2ccc(F)cc2)nc(N2CCc3ccccc3C2C)c1C (stereo not drawn),43.7%
7,NC(=O)c1nccn([C@@H]2O[C@H](CO)[C@@H](O)[C@H]2O)c1=O,< 0%
8,Nc1nc(F)nc2c1ncn2[C@H]1O[C@@H](CO)[C@H](O)[C@@H]1O,< 0%
9,NC(=S)N/N=C/c1ncccc1N,15.5%
10,CCCC1(C2CC2)c2cc(Cl)ccc2NC(=O)N1C (stereo not drawn),< 0%
11,COc1cc(C(C(=O)NC2CCCCC2)N(C(=O)Cc2c[nH]c3ccccc23)c2ccc(C(C)C)cc2)cc(OC)c1OC (stereo not drawn),7.49%
12,Oc1cccc(C(Nc2nccs2)c2ccc3cccnc3c2O)c1 (stereo not drawn),59.3%
13,COc1ccc(C)cc1NC(=O)c1ccc(S(=O)(=O)N2CCCCC2)cc1,< 0%
14,CCC[C@H](NC(=O)[C@@H]1[C@H]2CCC[C@H]2CN1C(=O)[C@@H](NC(=O)[C@@H](NC(=O)c1cnccn1)C1CCCCC1)C(C)(C)C)C(=O)C(=O)NC1CC1,10.7%
15,O=C(CSc1nnc(Br)n1-c1ccc(C2CC2)c2ccccc12)Nc1ccc(C(=O)O)cc1Cl,< 0%
16,CC(C)(C)c1ccc(C(Cn2cccc(C(F)(F)F)c2=O)NC2Cc3ccccc3C2)cc1 (stereo not drawn),< 0%
17,O=C1NC(=O)C(Br)=C1Br,< 0%
18,CC(C)Nc1nc2cc(Cl)c(Cl)cc2n1[C@H]1O[C@@H](CO)[C@H](O)[C@@H]1O,< 0%
19,C=C[C@]1(C)C[C@@H](OC(=O)CS[C@@H]2C[C@H]3CC[C@@H](C2)N3C)[C@]2(C)[C@H](C)CC[C@]3(CCC(=O)[C@H]32)[C@@H](C)[C@@H]1O,7.83%

row,SMILES,% inhibition of gametocyte viability
1,CCCCCCC1c2ccc(O)cc2Oc2cc(O)ccc21,15.4%
2,O=C(NCc1ncc(C(F)(F)F)cc1Cl)c1c(Cl)cccc1Cl,< 0%
3,CN(C)CCNC(=O)c1cccc2cccnc12,< 0%
4,CC(C)CCN1C(=O)C(C2=NS(=O)(=O)c3cc(NS(C)(=O)=O)ccc3N2)=C(O)[C@@H]2[C@H]3CC[C@H](C3)[C@@H]21,< 0%
5,CC(C)(C)c1ccc(C(=O)NC(=O)N2CCCc3ccccc32)cc1,< 0%
6,Cc1nc2ccc(Oc3ccccc3)cc2c2c1CCN2CCc1ccccc1,93.2%
7,Cc1c(OCC(F)(F)F)ccnc1CS(=O)c1nc2ccccc2[nH]1 (stereo not drawn),< 0%
8,O=C(CP(=O)(O)O)NCCc1cccc(Oc2ccccc2)c1,< 0%
9,N[C@@H]1CN(c2c(F)cc3c(=O)c(C(=O)O)cn([C@@H]4C[C@@H]4F)c3c2Cl)CC12CC2,< 0%
10,CCOC(=O)Nc1cc(NC(C)CC(C)CN(CC)CC)c2nc(-c3ccccc3)c(-c3ccccc3)nc2n1 (stereo not drawn),75%
11,O=S(=O)(NCB(O)O)c1cc2c(Cl)ccc(Cl)c2s1,< 0%
12,CN(C)CC(=O)Nc1ccc2[nH]c(=O)c3ccccc3c2c1,2.31%
13,Cc1nc(-c2ccc(C3N(C)c4ccc(F)cc4C(=O)N3c3ccccc3)s2)cs1 (stereo not drawn),< 0%
14,CCc1cc(Nc2cc(=O)n(CCN3CCN(C(=O)c4ccccc4)CC3)c(=O)[nH]2)ccc1C,< 0%
15,CCOC(=O)N[C@@H]1CC[C@@H]2[C@@H](C1)C[C@H]1C(=O)O[C@H](C)[C@H]1[C@H]2/C=C/c1ccc(-c2cccc(F)c2)cn1,33%
16,O=C(N[C@H](Cc1cccc2ccccc12)C(=O)NCCc1c[nH]cn1)C1Cc2ccccc2C1,1.33%
17,Cc1nc(N(C)C(=O)Cc2ccc(-c3ccccn3)cc2)sc1S(N)(=O)=O,< 0%
18,COc1ccc(C[C@@H](C)[C@@H](C)Cc2ccc(OC)c(OC)c2)cc1OC,< 0%
19,Nc1nnnn1CCOc1c2[nH]c3ccc(Cl)cc3c2cc2c1[nH]c1ccc(Cl)cc12,< 0%
